Screening results as filed in PubChem.
KDM4E inh – JMJD2E (human) inhibition | 230,000 compounds, 1.6% hits | B2RXH2 | Potency, µM (series often up to 57.1 µM), for the others: at the top dose activity change, negative = inhibition, usual class: inhibitors | JMJD2E catalytic domain, FDH-coupled NADH fluorescence (FDH is formaldehyde dehydrogenase); active = well fitted inhibition curve with a large enough effect, not every such curve was filed as active; inconclusive = small, poorly fitted or top-dose-only effect, or another doubt; inactive = no such curve, though single readings can be large or run the other way;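 also: potency is read from the fitted curve at half-maximal effect; 0% = wells with enzyme and -100% = buffer wells without enzyme; nearly all actives have a fitted effect of over 50% in size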
HP1b chromo inh – HP1-beta chromodomain-methylated histone interaction inhibition; AlphaScreen HP1-beta / biotin-H3K9me3 peptide binding; 390,000 compounds, 0.56% hits; AID 540317; P83916; Potency, µM (titrated, usually from 114 µM), without a hit: top-dose activity change, negative = inhibition, actives largely listed as inhibitors; also: potency is read from the fitted curve at half-maximal effect; nearly all actives have a fitted effect of over 70% in size
Target sequence (P83916 whole entry, looked up): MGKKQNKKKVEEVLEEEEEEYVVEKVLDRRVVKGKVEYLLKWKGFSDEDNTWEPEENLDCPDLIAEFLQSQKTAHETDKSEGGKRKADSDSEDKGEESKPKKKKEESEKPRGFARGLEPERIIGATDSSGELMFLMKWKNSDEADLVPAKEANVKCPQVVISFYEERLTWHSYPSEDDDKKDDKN
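Compound inhibition of the preformed complex between 50 nM HP1-beta and 50 nM biotinylated H3K9me3 peptide was read by AlphaScreen. Buffer was PBS pH 7.4 with 0.01% Tween-20. Incubations ran 30 min at room temperature, with 10 ug/mL donor/acceptor beads.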
JMJD2A Tudor – inhibitors of human JMJD2A Tudor domain; O75164; AlphaScreen JMJD2A-Tudor / H3K4me3 peptide binding; Potency, µM (top dose mostly 114 µM), for the others: top-dose activity change, negative = inhibition, most hits filed as inhibitors; 390,000 compounds, 4.4% hits; AID 504339; also: potency is read from the fitted curve at half-maximal effect; % is scaled to controls: 0 for no effect and ±100 for the full control effect; nearly all actives have a fitted effect of over 50% in size
BAZ2B inh – blocks human BAZ2B. Q9UIF8. AlphaScreen BAZ2B-H3K14Ac peptide displacement. Potency, µM (titrated, usually from 114 µM), for the others: at the highest dose activity change, negative = inhibition, actives largely listed as inhibitors. 360,000 compounds, 4.4% hits. AID 504333; also: potency is read from the fitted curve at half-maximal effect; % is scaled to controls: 0 for no effect and ±100 for the full control effect; nearly all actives have a fitted effect of over 60% in size
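Multi-concentration screen (max 110 uM) measuring displacement of acetylated histone H3 peptide from BAZ2B by AlphaScreen, using 50 nM protein, 50 nM peptide and 10 ug/mL streptavidin donor plus Ni-chelate acceptor beads.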
PI5P4K alpha inh – inhibitors of human PI5P4K alpha | max response, % | P48426 | PI5P4Kalpha enzyme, ADP-Glo luminescence, 60 min; stronger effect = lower value | 330,000 compounds, 1.2% hits; active = max response of -50% or lower; inconclusive = between -30% and -50%; inactive = -30% or higher; also: value at the top dose of about 77 µM; % is scaled to controls: 0 for no effect and ±100 for the full control effect
Target sequence (P48426 whole entry, looked up): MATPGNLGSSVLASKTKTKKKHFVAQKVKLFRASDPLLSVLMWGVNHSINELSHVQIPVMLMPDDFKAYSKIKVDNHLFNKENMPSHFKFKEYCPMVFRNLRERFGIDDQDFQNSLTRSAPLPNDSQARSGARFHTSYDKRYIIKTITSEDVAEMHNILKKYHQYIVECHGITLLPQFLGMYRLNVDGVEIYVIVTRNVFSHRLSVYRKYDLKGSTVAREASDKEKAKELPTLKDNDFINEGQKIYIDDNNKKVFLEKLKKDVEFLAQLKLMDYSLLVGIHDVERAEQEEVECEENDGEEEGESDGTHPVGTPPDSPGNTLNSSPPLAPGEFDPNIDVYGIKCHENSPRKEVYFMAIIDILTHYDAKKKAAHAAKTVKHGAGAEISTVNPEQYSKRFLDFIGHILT
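Compounds were pin-transferred onto PI5P4Kalpha and substrate in HEPES pH 7.4 buffer with EGTA, CHAPS and 5% DMSO. ATP (5 microM final) started the reaction, which ran 60 minutes at room temperature before ADP-Glo detection.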
L3MBTL1 block – blocks human L3MBTL1; Q9Y468; AlphaScreen L3MBTL1–H3K9me1 peptide binding; Potency, µM (titrated, usually from 57.1 µM), for the others: top-dose activity, negative = inhibition, most hits filed as inhibitors; 230,000 compounds, 0.66% hits; AID 485360; also: potency is read from the fitted curve at half-maximal effect; % is scaled to controls: 0 for no effect and ±100 for the full control effect; nearly all actives have a fitted effect of over 60% in size
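AlphaScreen proximity signal between nickel-chelate acceptor and streptavidin donor beads (final 10 ug/mL) reports binding of 50 nM L3MBTL1 to 75 nM biotin-H3 K9me1 peptide; complex incubated with compounds 30 min at room temperature; cefsulodin titration as control.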
* = called active by the depositor; ? = inconclusive; nt = no result given; [ ] = another dose, or the depositor's remark. In the library only some 5.7% were active in any assay of this set; here they are far more common. Unless noted, calls follow the shape of the dose curve; as a rule, active = well fitted inhibition curve with a large enough effect; inconclusive = small, poorly fitted or top-dose-only effect; inactive = no such curve, though single readings can be large or run the other way.

SMILES	KDM4E inh	HP1b chromo inh	JMJD2A Tudor	BAZ2B inh	PI5P4K alpha inh	L3MBTL1 block
O=C1NC(=S)N(C(=O)c2ccc(F)cc2)/C1=C/c1cccnc1	3.4%	17.4%	-16.2%	-23.7%	-15.6	3.4%
COc1ccc(N2CCN(C(CNS(=O)(=O)c3ccc(OC)c(C)c3)c3ccco3)CC2)cc1 (configuration not stated)	nt	?	25.1µM*	25.1µM*	nt	nt
CC(=O)C1=C(O)C(=O)N(CCc2c[nH]c3ccccc23)C1c1ccc(O)cc1 (configuration not stated)	-9.0%	8.0%	89.1µM*	-30.9%	nt	-3.0%
COc1ccc(Cn2ccc3nc(C)c(C(=O)NCc4ccc(SC)cc4)cc3c2=O)cc1	nt	-12.0%	-26.7%	-9.8%	nt	nt
CCn1c(=O)c2c3c(sc2n2c(=S)[nH]nc12)CCC3	5.5%	3.7%	7.94µM*	7.5%	-8.4	nt
O=C(CCc1ccc(O)cc1)N/N=C/c1coc2ccccc2c1=O	7.1%	34.0%	-12.8%	-4.7%	-18.8	?
O=C(CN1CCCC1)N/N=C/c1c(O)ccc2ccccc12	nt	50.0%	79.4µM*	28.2µM*	-11.2	?
O=C(NCc1n[nH]c(=S)n1-c1ccc(Br)cc1)c1ccc(S(=O)(=O)N2CCCC2)cc1	5.3%	23.0%	-31.8%	-34.5%	4.0	-0.3%
O=C(O)C(c1ccccc1)N1C(=O)/C(=C\c2ccc(-c3ccc(Br)cc3)o2)SC1=S (configuration not stated)	nt	?	20µM*	20µM*	?	nt
Cc1cccc(/C=C(\C(=O)C(=O)O)c2ccc3ccccc3n2)c1	?	63.2%	-10.2%	nt	0.7	13.5%
CNC(=S)N1N=C(c2ccc(Br)cc2)CC1c1ccc(OC)cc1 (configuration not stated)	?	?	2.51µM*	-34.0%	2.6	-0.5%
O=C(O)c1cc(/C=C/C(=O)c2cc(F)ccc2O)c2c(c1)COCO2	-29.6%	-6.5%	?	50.1µM*	-29.7	nt
Cc1ccc(-n2c(=O)c3c4c(sc3n3c(=S)[nH]nc23)CCC4)cc1	-6.3%	36.3%	25.1µM*	-17.8%	-11.0	-0.1%
COc1cc(NC(=O)C(OC(=O)CNC(=O)c2ccccc2)c2ccccc2)c(OC)cc1Cl (configuration not stated)	nt	nt	-26.7%	nt	nt	nt
O=C(CCCSc1ccc(Cl)cc1)Nc1cc(S(=O)(=O)N2CCOCC2)ccc1O	nt	?	56.2µM*	?	-28.9	-4.8%
O=[N+]([O-])c1ccc(Cl)c(/C=N/N2CCN(Cc3ccc(Cl)cc3)CC2)c1	3.0%	23.3%	23.2%	22.4µM*	-6.2	nt
O=C(Cn1c(-c2cccs2)cc2ccccc21)N1CCN(c2ccc(Cl)cc2)CC1	nt	33.3%	-6.6%	5.5%	nt	nt
COc1ccc(-c2noc(-c3ccc(N4CCCCC4C)c([N+](=O)[O-])c3)n2)cc1OC (configuration not stated)	nt	48.0%	3.0%	-18.7%	nt	nt
COc1cc(C(C)=O)ccc1OCC(O)CNCC(O)c1ccccc1 (configuration not stated)	nt	?	28.2µM*	56.2µM*	-7.8	nt
COc1ccc(CCN(C)C(=O)C2CCCN(C3CCN(Cc4ccccc4)CC3)C2)cc1OC (configuration not stated)	nt	22.4µM*	7.94µM*	35.5µM*	-1.6	nt
Cn1c(=O)n(-c2ccc3c(c2)OCO3)c2nc(-c3ccccc3)nc(C(N)=O)c21	nt	10.5%	?	?	nt	nt
COc1ccc(C(C#N)=Cc2ccccc2OC)cc1	nt	nt	nt	nt	-6.2	nt
O=C(NCCO)c1ccc2nc(-c3ccco3)c(-c3ccco3)nc2c1	?	44.7µM*	22.4µM*	?	-16.1	nt
CCc1nn2c(=O)cc(N3C(C)CNCC3C)nc2s1 (configuration not stated)	nt	nt	-15.0%	nt	nt	nt
O=C(N/N=C\c1ccco1)c1cncc(Br)c1	-2.6%	nt	nt	-32.7%	nt	-4.0%
SMILES	KDM4E inh	HP1b chromo inh	JMJD2A Tudor	BAZ2B inh	PI5P4K alpha inh	L3MBTL1 block
CC#C[C@]1(O)CC[C@H]2[C@@H]3CCC4=CC(=O)CCC4=C3[C@H](c3ccc(N(C)C)cc3)C[C@@]21C	3.9%	nt	nt	nt	nt	nt
COc1ccc(CNC(=O)C/C(C)=N/NC(=O)COc2ccc(Br)cc2)cc1	-3.1%	33.5%	-9.8%	?	6.5	-7.4%
Oc1ccc(O)c(Cc2nc3ccccc3[nH]2)c1	-26.3%	?	10µM*	-34.0%	-8.1	-18.3%
CCOC(=O)C1CCN(C(=O)c2cc(COc3ccc(F)cc3F)on2)CC1	nt	46.8%	-2.2%	4.6%	0.9	nt
COc1ccc(CNS(=O)(=O)c2ccc(N3CCCCS3(=O)=O)cc2)cc1	nt	17.1%	0.0%	-8.2%	nt	nt
CCN(C/C=C/c1ccccc1OC)Cc1ccccc1	nt	?	20µM*	?	-0.2	3.3%
Cc1cc(C)c(O)c(N)c1	15.8µM*	nt	nt	?	nt	-17.2%
Cc1cccc(N2CCN(C(=S)c3ccc([N+](=O)[O-])cc3)CC2)c1	-0.6%	31.6µM*	39.8µM*	11.2µM*	-14.0	?
CCOc1cc(/C=C2/C(=O)N(c3ccccc3)N=C2C)ccc1OC(=O)c1cccs1	-7.3%	-2.1%	?	50.1µM*	nt	?
Cc1ccc(S(=O)(=O)N2CCCC(C(=O)N3CCN(c4ccccc4)CC3)C2)cc1 (configuration not stated)	nt	5.2%	-22.6%	-33.2%	-6.6	nt
O=C1/C(=C/c2ccc(O)c(O)c2)SC(=S)N1Nc1ccccc1	?	7.08µM*	10µM*	3.55µM*	-60.7*	nt
O=C(NCCC1=CCCCC1)C(=O)NCc1ccccc1	2.4%	29.6%	-14.1%	7.7%	-7.5	-17.3%
Clc1ccc(C[n+]2csc3ccccc32)cc1	?	22.6%	50.1µM*	50.1µM*	-19.8	-0.4%
CCCCCn1cc2c(c1-c1ccc(Cl)cc1)c(=O)n(C)c(=O)n2C	nt	-9.5%	-20.8%	-13.1%	nt	nt
COc1cccc(C(=O)CC2c3c(c(Br)c4c(c3OC)OCO4)CCN2C)c1 (configuration not stated)	-2.6%	nt	nt	nt	nt	nt
C#CCSc1nc2sc3c(c2c(=O)n1C)CCC3	nt	?	79.4µM*	50.1µM*	?	nt
Cc1ccc(NC(=O)c2ccc(=O)[nH]n2)cc1S(=O)(=O)Nc1ccc(SC(F)F)cc1	nt	23.5%	-16.5%	nt	-11.0	-12.1%
CCC(C)c1ccc(-n2c(=O)c3ccccc3n3c(=S)[nH]nc23)cc1 (configuration not stated)	nt	-30.2%	-10.3%	3.2%	-8.7	nt
Cc1ccc(OCC(=O)Nc2ccccc2N2CCCC2)c(C)c1	5.3%	12.7%	-32.9%	70.8µM*	11.2	-26.2%
